LASV entry inh = Lassa virus entry inhibition. Potency, µM (doses to about 37.9 µM), without a hit: at the top dose activity change, negative = inhibition, most hits filed as inhibitors. 300,000 compounds, 1.2% hits. AID 540256. Lassa virus pseudotype entry inhibition, cell reporter; calls by dose curve; tested in HEK293 cells; note: potency is the fitted concentration of half-maximal effect; % is set by controls: 0 for no effect and ±100 for the full control effect; nearly all actives have a fitted effect of over 50% in size
Shiga toxin inh = inhibitors of Shiga toxin in Vero cells. Vero cells, Shiga toxin protein synthesis inhibition reporter. inhibition, % at 38.7 µM. 290,000 compounds, 9.2% hits; in the data active = inhibition mostly above about 28%, no sharp cut-off; inactive = mostly below about 43%; note: 0% is about no effect
Cycloheximide cs = affects cycloheximide protein synthesis inhibition readout, counter-screen; cell reporter, cycloheximide protein synthesis inhibition counterscreen; AID 2314; 300,000 compounds, 12% hits; max response, %; in the data active = max response mostly above about 13%, no sharp cut-off; inactive = mostly below about 14%; note: read at 38.3 µM for the half of the compounds with a filed dose; 0% is about no effect
Marburg entry inh = inhibitors of Marburg virus binding or cell entry; Marburg virus pseudotyped entry inhibition, cell reporter; Potency, µM (top dose mostly 37.8 µM), for inactives: at the top dose activity change, negative = inhibition, most hits filed as inhibitors; 300,000 compounds, 1.8% hits; AID 540276; calls by dose curve; tested in HEK293 cells; note: potency is the fitted concentration of half-maximal effect; % is set by controls: 0 for no effect and ±100 for the full control effect
* = called active by the depositor; [ ] = dose if it differs, or a comment. Most compounds without a hit are left out; they make up all but 12% or so of the library.

For O=[N+]([O-])c1ccc(CN2CCN(c3ccc(Cl)cc3)CC2)o1 the results were LASV entry inh 29%[46.1 µM], Shiga toxin inh -6, Cycloheximide cs 6 and Marburg entry inh 3%[46.1 µM].
Screening Cc1ccc(Cn2ncc3c(NCCN(C)C)ncnc32)cc1 returned Shiga toxin inh 12 and Cycloheximide cs -2.
CCOc1cccc(C2C(C(=O)c3ccco3)=C(O)C(=O)N2Cc2ccncc2)c1 (configuration not stated) was read as LASV entry inh inconclusive, Shiga toxin inh 12, Cycloheximide cs 17* and Marburg entry inh -9%.
`COc1ccccc1NC(=O)c1cc(=O)[nH]c2ccccc12` gave LASV entry inh 12%, Cycloheximide cs 2 and Marburg entry inh inconclusive.
For CCN(CC)c1ccc2cc(-c3nc4sc5c(c4c(=O)[nH]3)CCC(C(C)(C)C)C5)c(=O)oc2c1 (configuration not stated) the results were LASV entry inh 3%[46.1 µM].
For C[C@@H](NC(=O)[C@@H]1Cc2ccccc2CN1C(=O)OC(C)(C)C)C(=O)NC1CCCC1 the results were Shiga toxin inh 13 and Cycloheximide cs 9.
For Cc1cc(C)c(NC(=O)c2cc(S(=O)(=O)N3CCC4(CC3)OCCO4)ccc2F)c(C)c1 the results were LASV entry inh 10%[46.1 µM].
For O=C(Cc1ccc(Cl)cc1)OCc1nnc(-c2ccccc2)o1 the results were Shiga toxin inh -9 and Cycloheximide cs -1.
Screening COc1cccc(/C=N/n2c(=O)[nH]c3ccccc32)c1OC returned LASV entry inh -22%, Shiga toxin inh 42*, Cycloheximide cs 38* and Marburg entry inh inconclusive.
For CCC(C(=O)Nc1ccccc1C(=O)OC)n1c(C)c2cnn(-c3ccccc3)c(=O)c2c1C (configuration not stated) the results were LASV entry inh -27%[46.1 µM] and Marburg entry inh inconclusive.
CC(SC1=NCCS1)C(=O)Nc1nnc(-c2ccc(Cl)cc2)s1 (configuration not stated) was read as Shiga toxin inh 29* and Cycloheximide cs 12*.
`CCOC(=O)CN1C(=O)C(C)(C)Oc2ccc(C(=O)Nc3ccccc3)cc21` gave LASV entry inh -13%, Shiga toxin inh 36, Cycloheximide cs 13* and Marburg entry inh -1%.
For CCCCc1ccc(NC(=S)NCC2CCCO2)cc1 (configuration not stated) the results were LASV entry inh -3%[46.1 µM], Shiga toxin inh 33*, Cycloheximide cs 8.8* and Marburg entry inh -14%[46.1 µM].
`CC(=O)c1c(C)[nH]c(C(=O)Nc2cccc(C(F)(F)F)c2)c1C` gave LASV entry inh 0%, Shiga toxin inh 73*, Cycloheximide cs 32* and Marburg entry inh inconclusive.
Screening Nc1ccc(-c2cnc(-c3ccc(N)cc3)nc2)cc1 returned LASV entry inh inconclusive, Shiga toxin inh 33, Cycloheximide cs 51* and Marburg entry inh inconclusive.
For CC(=O)c1csc(-c2ccccc2)n1 the results were LASV entry inh 20%[46.1 µM], Shiga toxin inh 41*, Cycloheximide cs 16* and Marburg entry inh 2%[46.1 µM].
Screening Cc1ccc(N2C(=O)SC(Cc3ccccc3)C2=O)cc1 (configuration not stated) returned LASV entry inh -24%, Shiga toxin inh 42*, Cycloheximide cs 14* and Marburg entry inh inconclusive.
For CSc1nnc(N2C(=O)C(O)=C(C(=O)c3ccco3)C2c2ccc(F)cc2)s1 (configuration not stated) the results were Shiga toxin inh 21 and Cycloheximide cs 28*.
O=C(Nc1ccc(NC(=O)c2cccc([N+](=O)[O-])c2)cc1)c1cccc([N+](=O)[O-])c1 was read as Cycloheximide cs 30*.
`CCOC(=O)CC(=O)CSc1nc2c(cc1C#N)CCCCCC2` gave LASV entry inh -1%, Shiga toxin inh 13, Cycloheximide cs -2 and Marburg entry inh inconclusive.
For NC(=S)N/N=C/c1ccc(-c2cccc([N+](=O)[O-])c2)o1 the results were LASV entry inh -2%, Shiga toxin inh 34, Cycloheximide cs 14* and Marburg entry inh -26%.
CNS(=O)(=O)c1cn(CC(=O)N2CCN(c3ccc(C(C)=O)cc3)CC2)cc1S(=O)(=O)NC was read as LASV entry inh 8%[46.1 µM].
For Nc1ccccc1C(=O)OCCOc1ccccc1 the results were LASV entry inh inconclusive, Shiga toxin inh 87*, Cycloheximide cs 34* and Marburg entry inh 10µM*.
`O=C(CCS(=O)(=O)c1cccc2nsnc12)Nc1ccc(F)cc1` gave LASV entry inh -1%[46.1 µM] and Marburg entry inh 3%[46.1 µM].
`Cc1ccc2nc(COC(=O)CNC(=O)c3ccccc3)cn2c1` gave LASV entry inh -16% and Marburg entry inh -9%.
COC(=O)c1sc(NC(=O)c2ccoc2C)nc1C was read as LASV entry inh 7%, Shiga toxin inh 16*, Cycloheximide cs 26* and Marburg entry inh 23%.
Cn1cc(Br)c(C(=O)NNC(=O)c2cccc(Br)c2)n1 was read as LASV entry inh 4%, Shiga toxin inh 27, Cycloheximide cs 9 and Marburg entry inh 16%.
`CN(C)c1ccc(S(=O)(=O)NCC(=O)NCCC2=CCCCC2)cc1[N+](=O)[O-]` gave LASV entry inh -22% and Marburg entry inh -5%.
Screening COc1cccc(C(=O)Nc2ccc3nc(SCc4ccc(C)cc4)sc3c2)c1 returned LASV entry inh -1%[46.1 µM] and Marburg entry inh 6%[46.1 µM].
For Cc1nonc1OCCNc1ccc([N+](=O)[O-])cc1[N+](=O)[O-] the results were LASV entry inh -8%, Shiga toxin inh -5, Cycloheximide cs -2 and Marburg entry inh inconclusive.
O=C(Oc1ccc(NC2=C(Cl)C(=O)c3ccccc3C2=O)cc1)c1ccc([N+](=O)[O-])cc1 was read as Shiga toxin inh -3, Cycloheximide cs 18* and Marburg entry inh 1%.
Screening O=C(CCN1C(=O)c2ccccc2Sc2ncccc21)Nc1ccc(F)cc1F returned LASV entry inh 5%[46.1 µM].
O=C(O)c1cccc(Cn2c(Cl)c(/C=N/NC(=O)c3ccco3)sc2=O)c1 was read as Shiga toxin inh 27* and Cycloheximide cs 33*.
For COc1cc(C2CC(=O)c3cnc(N4CCN(CCO)CC4)nc3C2)cc(OC)c1OC (configuration not stated) the results were LASV entry inh -21%[46.1 µM] and Marburg entry inh -9%[46.1 µM].
`CCOc1ccc2[nH]c(=O)c(C(c3nnnn3Cc3ccco3)N3CCN(C)CC3)cc2c1` (configuration not stated) gave LASV entry inh -2%, Shiga toxin inh 96*, Cycloheximide cs 29* and Marburg entry inh -1%[46.1 µM].
For Cc1cc(=O)oc2cc(NC(=O)c3ccccc3Cl)ccc12 the results were LASV entry inh inconclusive, Shiga toxin inh 86*, Cycloheximide cs 40* and Marburg entry inh -13%[46.1 µM].
Screening CC(=O)Nc1cccc(-c2cn3ccccc3n2)c1 returned LASV entry inh 4%, Shiga toxin inh 40, Cycloheximide cs 39 and Marburg entry inh -22%[46.1 µM].
CN(C)c1ccc(Nc2cc(Cl)ncn2)cc1 was read as Cycloheximide cs 42*.
